The target of the assay is Luciferin 4-monooxygenase (Photinus pyralis) (UniProt P08659). Nature of the assay: qHTS Assay for Inhibitors of Firefly Luciferase from the GSK Published Protein Kinase Inhibitor Set. The method in brief: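 Purified P. pyralis luciferase, 10nM, with 10uM D-luciferin and 10uM ATP in 50mM Tris acetate pH 7.5, 10mM Mg acetate, 0.01% Tween-20, 0.05% BSA. Titration ~60uM to 300pM; luminescence read after about 5 min.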

Results filed as inconclusive are left out. Where a call stands in place of a potency, no number is given. Activity calls are given as the source filed them. Calls come from the whole dose curve; as a rule, active = well fitted inhibition curve with a large enough effect; inconclusive = small, poorly fitted or top-dose-only effect; inactive = flat fitted curve, though single readings scatter.
Potency is the fitted concentration of half-maximal effect.

Chain of Luciferin 4-monooxygenase (Photinus pyralis) (P08659 whole entry, looked up): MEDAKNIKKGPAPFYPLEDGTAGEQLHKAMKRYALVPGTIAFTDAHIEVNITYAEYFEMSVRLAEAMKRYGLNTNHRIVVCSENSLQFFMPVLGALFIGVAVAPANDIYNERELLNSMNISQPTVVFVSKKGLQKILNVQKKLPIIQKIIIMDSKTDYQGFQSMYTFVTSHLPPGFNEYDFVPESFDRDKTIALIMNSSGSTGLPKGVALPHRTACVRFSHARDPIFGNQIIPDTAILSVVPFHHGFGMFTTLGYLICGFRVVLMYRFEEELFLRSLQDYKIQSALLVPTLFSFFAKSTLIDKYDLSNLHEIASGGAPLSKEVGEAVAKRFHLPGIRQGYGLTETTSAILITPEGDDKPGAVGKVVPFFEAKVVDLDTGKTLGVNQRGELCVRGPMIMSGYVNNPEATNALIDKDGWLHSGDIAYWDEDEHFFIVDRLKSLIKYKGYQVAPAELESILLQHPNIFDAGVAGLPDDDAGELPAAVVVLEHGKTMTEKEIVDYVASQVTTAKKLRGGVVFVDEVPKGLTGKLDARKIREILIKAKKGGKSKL

With `CCn1c(-c2nonc2N)nc2cncc(C(=O)N3CCNCC3)c21`, the Potency result is “inactive”.

Turning to `COc1ccc2cc(-c3c(-c4ccncc4)nc(-c4ccc(S(C)=O)cc4C)n3C)ccc2c1` (centres undefined), the Potency result is “inactive”.

As for `Oc1[nH]c2ccccc2c1C=Nc1ccc(-n2cncn2)cc1`, the Potency is 18.3 µM (active).

For the molecule `Cc1ccc(NC(=O)c2ccnc(N3CCCC3)c2)cc1-c1ccc(C(=O)NCC2CC2)cc1`, the Potency entry is “inactive”.

For the molecule `COc1ccc2ncnc(Nc3ccc(OCc4ccccc4)cc3)c2c1`, the Potency entry is “inactive”.

As for `Fc1ccc(-c2ncn(CCCN3CCOCC3)c2-c2ccncc2)cc1`, the Potency result was “inactive”.

As for `NS(=O)(=O)c1ccc(-c2ccc3c(NC(=O)C4CC4)n[nH]c3c2)cc1`, the Potency result was “inactive”.

Take `Cc1cc(Cl)cc2c(N=Nc3ccc(S(N)(=O)=O)cc3)c(O)[nH]c12`: the Potency entry is “inactive”.

Take `Cc1nnc(-c2ccc(C)c(-c3ccc(C(=O)NCc4ccc(Cl)cc4)cc3)c2)o1`: the Potency entry was “inactive”.

`Cc1ccc(C(=O)NC(C)C)cc1-c1ccc(C(=O)NCC2CC2)cc1`: the Potency result was “inactive”.

Consider `O=C(Nc1n[nH]c2nnc(-c3cccnc3)cc12)C1CC1`, for which the Potency result is “inactive”.

Turning to `Cc1cc(O)cc(C)c1C=Cc1cncc(C(=O)OC(C)(C)C)c1`, the Potency entry was “inactive”.

With `c1ccc(Oc2ccc(Nc3ncc(-c4ccccc4)o3)cc2)cc1`, the Potency result was “inactive”.

For `COc1ccc(-c2nn3ncccc3c2-c2ccnc(Nc3ccc(F)c(F)c3)n2)cc1`, the Potency entry is “inactive”.

For `CC(=Nc1ccc(S(N)(=O)=O)cc1)c1c(O)[nH]c2ccccc12`, the Potency is 3.66 µM (active).

`CS(=O)(=O)CCNCc1ccc(-c2ccc3ncnc(Nc4ccc(OCc5ccccc5)c(C(F)(F)F)c4)c3c2)o1`: the Potency entry is “inactive”.

With `Nc1ncnc2occ(-c3ccc(NC(=O)Nc4cc(C(F)(F)F)cc(C(F)(F)F)c4)cc3)c12`, the Potency result was “inactive”.

As to `COC(=O)Nc1nc2ccc(Oc3ccc(NC(=O)Nc4cccc(Br)c4)cc3)cc2[nH]1`, the Potency entry was “inactive”.

In the case of `COc1ccc2ncn(-c3cc(OC(C)c4ccccc4Cl)c(C(N)=O)s3)c2c1` (centres undefined), the Potency entry is “inactive”.

In the case of `CN1CCN(CCCNc2nc3ccc(Oc4ccc(NC(=O)Nc5cc(C(F)(F)F)ccc5F)cc4)cc3[nH]2)CC1`, the Potency entry is “inactive”.

`NC(=O)c1sc(-n2cnc3cc(C(F)(F)F)ccc32)cc1OCc1ccccc1Br`: the Potency result is “inactive”.

In the case of `Cc1cccc(Nc2ncc(-c3ccccc3)o2)c1`, the Potency was 0.58 µM (active).

For `NC(=O)CCc1ccccc1Oc1nccc(-c2c(-c3ccc(F)cc3)ncn2C2CCNCC2)n1`, the Potency entry is “inactive”.

Turning to `Nc1ncnc2occ(-c3ccc(NC(=O)Nc4cc(C(F)(F)F)ccc4F)cc3)c12`, the Potency entry was “inactive”.

In the case of `Cc1cc(O)cc(C)c1C=Cc1cncc(C(N)=O)c1`, the Potency entry is “inactive”.

As for `N#Cc1ccc(Oc2nccc(-c3c(-c4ccc(F)cc4)ncn3C3CCNCC3)n2)cc1`, the Potency entry was “inactive”.

Turning to `Fc1ccc(-c2nc3n(c2-c2ccncc2)CCS3)cc1`, the Potency entry was “inactive”.

As for `NS(=O)(=O)c1ccc(N=Nc2c(O)[nH]c3ccc(C(=O)NCCCn4ccnc4)cc23)cc1`, the Potency entry is “inactive”.

Consider `Cc1ccc(Nc2ccnc(Nc3cccc(C(N)=O)c3)n2)cc1O`, for which the Potency was 1.46 µM (active).

In the case of `Fc1ccc(-c2c(-c3ccncc3)nc3n2CCS3)cc1`, the Potency result was “inactive”.

For `COc1cc2ncn(-c3cc(OCCc4ccccc4)c(C(N)=O)s3)c2cc1OC`, the Potency result is “inactive”.

For `Nc1nccc(-c2c(-c3ccc(F)cc3)ncn2CCCN2CCOCC2)n1`, the Potency result was “inactive”.

On to `COc1cc(Nc2ncc(-c3ccccc3)o2)cc(OC)c1OC`, for which the Potency entry is “inactive”.

`COc1ccc2cc(-c3c(-c4ccncc4)nc(-c4ccc(S(C)(=O)=O)cc4C)n3C)ccc2c1`: the Potency result was “inactive”.

The record behind these values is PubChem BioAssay AID652016 (National Center for Advancing Translational Sciences (NCATS), 2013).
